Shown are actives, neighbours in structure and some others; about 10% of the full set was active somewhere.
NIH3T3 tox = cytotoxic compounds in NIH 3T3 cells; 4.3% of 94,000 active; NIH 3T3 viability, CellTiter-Glo ATP luminescence, 48-72 h; Potency, µM (doses to about 96.7 µM), usual class: inhibitors; note: nearly all actives have a fitted effect of over 55% in size
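Luminescent ATP readout (CellTiter-Glo, 10 min RT) after 48 or 72 hr compound exposure of NIH 3T3 cells seeded at 400 cells/well in 1536-well format; quantitative HTS.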
HEK293 tox = kills HEK 293 cells; HEK 293 viability, ATP luminescence (CellTiter-Glo), 48-72 h; 6.6% of 94,000 active; Potency, µM (series often up to 115 µM), most hits filed as inhibitors; note: nearly all actives have a fitted effect of over 60% in size
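Pintool-delivered compounds were incubated with HEK 293 cells (250 cells/well) at 37 degree Celsius for 48 or 72 hr. ATP-dependent luminescence (CellTiter-Glo) then reported remaining viable cells.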
GPT2 inhibitor = GPT2 alanine aminotransferase inhibition | Recombinant GPT2, coupled pyruvate oxidase/HRP Amplex Red fluorescence | Potency, µM (top dose mostly 57.7 µM), hits mostly inhibitors | 0.25% of 100,000 active | AID 1671188; note: nearly all actives have a fitted effect of over 60% in size
Target sequence (Q8TD30 whole entry, looked up): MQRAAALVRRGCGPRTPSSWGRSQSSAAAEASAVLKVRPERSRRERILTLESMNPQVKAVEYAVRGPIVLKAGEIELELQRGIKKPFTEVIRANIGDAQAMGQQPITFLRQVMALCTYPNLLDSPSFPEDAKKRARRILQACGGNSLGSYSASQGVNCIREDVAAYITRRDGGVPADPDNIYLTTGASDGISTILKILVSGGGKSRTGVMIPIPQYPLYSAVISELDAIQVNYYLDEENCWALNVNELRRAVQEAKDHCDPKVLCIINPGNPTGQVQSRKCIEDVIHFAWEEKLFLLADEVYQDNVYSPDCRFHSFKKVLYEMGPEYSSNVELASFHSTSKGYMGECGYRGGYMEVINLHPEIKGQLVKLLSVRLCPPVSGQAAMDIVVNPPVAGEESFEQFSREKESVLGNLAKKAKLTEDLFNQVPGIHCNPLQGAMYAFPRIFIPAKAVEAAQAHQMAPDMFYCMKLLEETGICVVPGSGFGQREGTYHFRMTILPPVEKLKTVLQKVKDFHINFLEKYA
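Fluorescence read-out: pyruvate from GPT2 turnover coupled to pyruvate oxidase, HRP and Amplex Red (0.2mM ThPP, 0.2U/mL PO and HRP, 50uM Amplex final). Substrates 250uM a-KG, 2mM L-alanine; enzyme 10ng/uL; 30 min RT.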
NPR1 antag = human Npr1 receptor antagonism. P16066. HEK293 hNpr1 GloSensor cGMP, ANP-stimulated luminescence. Potency, µM (titrated, usually from 46.3 µM), actives largely listed as inhibitors. 1.6% of 76,000 active. AID 1347048; calls by dose curve; note: nearly all actives have a fitted effect of over 60% in size
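Compound pre-incubated 30 min at room temperature on GloSensor-loaded HEK293 cells stably carrying hNpr1 and the pGS-40F cGMP biosensor. Stimulation uses hNppA at 0.1 nM final; luminescence is taken at baseline and 20 min post-agonist.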
Luciferase inh = Photinus pyralis luciferase inhibition. P08659. purified P. pyralis luciferase, luminescence, biochemical. Potency, µM (highest dose often 115 µM), usual class: inhibitors. 2.5% of 76,000 active; note: nearly all actives have a fitted effect of over 65% in size
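Biochemical qHTS: compound (6-point titration) added to 10uM D-luciferin plus 10uM ATP in Tris acetate pH 7.5 buffer with Mg, Tween-20 and BSA, then purified enzyme at 10nM; light output imaged.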
Each line names hits and unclear results; the compound was inactive in the other large screens. Unless noted, calls come from the whole dose curve; as a rule, active = well fitted curve in the direction sought with a large enough effect; inconclusive = small, poorly fitted or top-dose-only effect, or another doubt; inactive = no such curve, though single readings can be large; an effect the other way counts as inactive or inconclusive.

Cn1ncc2c(C(=O)NCc3cccc(Cl)c3)cc(C(C)(C)C)nc21	NIH3T3 tox inconclusive, HEK293 tox 50.1µM (no result: NPR1 antag, Luciferase inh)
CCOC(=O)C1(Cc2ccc(OC)cc2)CCN(C(=O)c2cccc(Cl)c2)CC1	NIH3T3 tox inconclusive, HEK293 tox inconclusive, Luciferase inh inconclusive
CC(C)c1nc2c(c(-c3ccc(O)cc3)n1)CCN(Cc1cccc3ccccc13)CC2	NIH3T3 tox inconclusive, HEK293 tox 25.1µM, NPR1 antag inconclusive
O=C(NC1CCCN(CCn2nc3n(c2=O)CCCC3)C1)c1ccccn1 (centres undefined)	none (no result: GPT2 inhibitor, NPR1 antag, Luciferase inh)
CCOC(=O)CC1CCCCN1C(=O)CCC1(Cc2ccc(F)cc2)CCC(=O)N1 (centres undefined)	none
Cc1cc2c(Nc3cccnc3)nc(-c3c(C)noc3C)cc2[nH]1	NIH3T3 tox inconclusive, HEK293 tox inconclusive
O=C(NC1CC1)C1CCCN(Cc2cccc(-c3cccs3)c2)C1 (centres undefined)	NIH3T3 tox inconclusive, HEK293 tox 39.8µM (no result: NPR1 antag, Luciferase inh)
CC(C)=CCC/C(C)=C/COCC1OC(n2ccc(=O)[nH]c2=O)C(O)C1O (centres undefined)	none (no result: NIH3T3 tox, HEK293 tox, NPR1 antag, Luciferase inh)
CC1=C[C@@H](CC#N)[C@H](C(C)C)C[C@H]1CC(=O)N1CCC(C)CC1	NIH3T3 tox inconclusive, HEK293 tox 71µM
COc1ccccc1-c1ccc(C(=O)N2CCC(C(=O)NCc3cccc(Cl)c3)CC2)cc1	NIH3T3 tox inconclusive, HEK293 tox 20µM (no result: NPR1 antag, Luciferase inh)
c1ccc(CN[C@@H]2C[C@@H]3CO[C@H](c4ccccc4)C[C@@H]3C2)cc1	HEK293 tox inconclusive (no result: GPT2 inhibitor, NPR1 antag, Luciferase inh)
O=C(NC1CCN(c2nccc(Nc3ccccc3Cl)n2)CC1)C1CCCC1	NIH3T3 tox 28.2µM, HEK293 tox inconclusive (no result: NPR1 antag, Luciferase inh)
Cc1noc(C)c1COc1ccc(C(=O)N[C@@H]2CN(C(=O)Nc3cccc(C(F)(F)F)c3)CCC[C@H]2O)cc1	NIH3T3 tox inconclusive, HEK293 tox inconclusive
NC(=O)[C@H](CC1CCCCC1)NC(=O)[C@@H]1CN(C(=O)c2cccnc2)CCN1C(=O)c1cccs1	none
Cn1ncc2c(C(=O)NCC(=O)OC(C)(C)C)cc(-c3ccccc3C(F)(F)F)nc21	NIH3T3 tox inconclusive, HEK293 tox 44.7µM (no result: GPT2 inhibitor, NPR1 antag, Luciferase inh)
COC(=O)c1ccc(CN2C(=O)[C@@H]3C[C@@H](O)CN3C3(CN(C4COC4)C3)C2=O)cc1	none
Cc1ncsc1CN1C(=O)CO[C@H](c2ccc(NC(=O)CC(C)C)cc2)[C@H]1CO	none
CCN1C(=O)C2(CCN(S(=O)(=O)c3ccc(C(F)(F)F)cc3)CC2)c2ccccc21	HEK293 tox 31.6µM
CN(C)S(=O)(=O)N1C[C@@H]2CC[C@H](C1)N(C(=O)CCn1cnnn1)C2	none
CC1=C[C@@H](CNCCN(C)C)[C@H](C(C)C)C[C@H]1Cc1nnc(C(C)(C)C)o1	NIH3T3 tox 71µM, HEK293 tox inconclusive
CN1CCN(c2ccc3ncc(Nc4ccccc4F)n3n2)CC1	NIH3T3 tox inconclusive, HEK293 tox 112µM, GPT2 inhibitor inconclusive
COC[C@@H]1CN(C(=O)c2ccc(Cl)cc2OC)C[C@H]1C(N)=O	none
CCn1nc(-c2ccc3c(c2)OCCO3)nc1N(C)C	GPT2 inhibitor inconclusive, Luciferase inh 39.8µM
COc1ccc(Nc2cc3c(cn2)CN(Cc2ccncc2)CCN3)cn1	HEK293 tox inconclusive
O[C@@H]1C[C@@H](c2nc(-c3ccc4c(c3)OCO4)no2)N(CC2CCCCC2)C1	NIH3T3 tox 89µM, HEK293 tox 89µM, Luciferase inh inconclusive
COCCNc1ncc(-c2ccncc2)c2c1OCC2	NIH3T3 tox inconclusive
COc1cccc2c1OCC(C(=O)N1CC(Oc3ccccc3C)C1)C2 (centres undefined)	NIH3T3 tox inconclusive
Cc1ccccc1S(=O)(=O)N1CCC(CCC(=O)O)CC1	none
CC(=O)Nc1ccc(C2(C(=O)NCc3ccc(C)o3)CCC2)cc1	none
O=C(CC1CC1)NC1CCCc2nc(-c3ccccc3)ncc21 (centres undefined)	none
CO[C@H]1[C@H](NC(=O)c2cc3ccccc3n2C)c2ccccc2C12CCNCC2	NIH3T3 tox 22µM, HEK293 tox 35µM
Cc1ccc2oc([C@H]3CCN(Cc4ccc(N(C)C)cc4)C3)nc2c1	NIH3T3 tox inconclusive, HEK293 tox inconclusive, Luciferase inh 44.7µM
O=C(c1cccs1)N1CCCC(n2cc(-c3nc(-c4ccccc4)no3)nn2)C1 (centres undefined)	NIH3T3 tox inconclusive, HEK293 tox inconclusive, NPR1 antag inconclusive, Luciferase inh 35.5µM
O=C(NCc1ccccc1F)C1CCN(c2ccnc3ccnn23)CC1	NIH3T3 tox inconclusive, HEK293 tox 15.8µM (no result: NPR1 antag, Luciferase inh)
Cc1ccc(C(=O)NC2CCN(c3ccnc4ccnn34)C2)cc1 (centres undefined)	NIH3T3 tox inconclusive, HEK293 tox 63µM (no result: NPR1 antag, Luciferase inh)
Cc1ccc(C(=O)N2CCCC(N3C(=O)c4c(c(C)nn4-c4ccccc4)C3C(C)C)C2)cc1 (centres undefined)	NIH3T3 tox inconclusive, HEK293 tox 45µM (no result: GPT2 inhibitor, NPR1 antag, Luciferase inh)
O=C(c1noc(-c2ccc(F)cc2)n1)N1CCN(c2ccccc2)CC1	HEK293 tox inconclusive, Luciferase inh 39.8µM
COc1ccccc1-c1cccc(C(=O)N2CCN(C(=O)c3ccc(F)cc3)CC2)c1	NIH3T3 tox inconclusive, HEK293 tox inconclusive (no result: NPR1 antag, Luciferase inh)
O=C(O)CSCC(=O)N[C@H]1CO[C@H]2[C@@H]1OC[C@@H]2Nc1nccc(-c2cccc(F)c2)n1	none
N#Cc1cccc(CN2C3CCC2CN(C(=O)Nc2ccccc2F)C3)c1	none (no result: NPR1 antag, Luciferase inh)
COc1ccccc1C(=O)N1CCC2(CC1)OC(=O)N(Cc1csc(C)n1)C2(C)c1ccccc1 (centres undefined)	NIH3T3 tox inconclusive
O=C(c1ccccc1F)N1CCn2ncc(C(=O)N3CCOCC3)c2C1	none (no result: NPR1 antag, Luciferase inh)
CC(C)NC(=O)c1coc(COc2ccc3c(c2)C(c2cccc(F)c2)N(C(=O)C2CC2)CC3)n1 (centres undefined)	NIH3T3 tox 22µM, HEK293 tox inconclusive
COc1ccccc1CCC(=O)NC1CCN(c2cc(-c3ccccc3)[nH]n2)CC1	NIH3T3 tox inconclusive, HEK293 tox inconclusive
O=C(NCc1ccc(Cl)cc1)c1c[nH]c2cccnc12	NIH3T3 tox 16µM, HEK293 tox 35µM (no result: NPR1 antag, Luciferase inh)
Cc1ccc(NC(=O)Cn2c(N3CCCCC3)nc(C)c(C)c2=O)cc1C	NIH3T3 tox inconclusive, HEK293 tox 22.4µM
OC[C@@H]1O[C@H](CNCc2ccc(F)cc2)[C@H](N2CCOCC2)[C@@H]1O	GPT2 inhibitor inconclusive
Cc1cccc(-c2cccc(CN3CCCC(C(=O)NCC4CC4)C3)c2)c1 (centres undefined)	NIH3T3 tox inconclusive, HEK293 tox inconclusive (no result: NPR1 antag, Luciferase inh)
C[S+](=O)([O-])N1CCNc2cnc(Nc3cccc(C(F)(F)F)c3)nc2C1	NIH3T3 tox inconclusive, HEK293 tox inconclusive, NPR1 antag inconclusive, Luciferase inh inconclusive
COCC(=O)N1CCC2(CC1)C(=O)NCN2Cc1ccc(Cl)cc1	none

Screening data from PubChem.
